The record followed here is ChEMBL document CHEMBL3988442, “University of Dundee, Small-Polar-MMV Screening Library” (2021).

For part of these data: Results with a measured potency or affinity are listed apart.

Holding throughout (design): scale not given: direction of the effect not stated beside the values
Assay [1] has as its target Protein translocase subunit SecA (Escherichia coli (strain K12)) (UniProt P10408). Briefly: Assay to Identify E. coli SecA ATPase Inhibitors. The assay is classed as functional. Conditions: 30 µM.
Assay [2] addresses T1, Ubiquitin-activating enzyme e1, putative (Leishmania donovani (strain BPK282A1)) (UniProt E9BSI1).
T1 sequence (whole entry): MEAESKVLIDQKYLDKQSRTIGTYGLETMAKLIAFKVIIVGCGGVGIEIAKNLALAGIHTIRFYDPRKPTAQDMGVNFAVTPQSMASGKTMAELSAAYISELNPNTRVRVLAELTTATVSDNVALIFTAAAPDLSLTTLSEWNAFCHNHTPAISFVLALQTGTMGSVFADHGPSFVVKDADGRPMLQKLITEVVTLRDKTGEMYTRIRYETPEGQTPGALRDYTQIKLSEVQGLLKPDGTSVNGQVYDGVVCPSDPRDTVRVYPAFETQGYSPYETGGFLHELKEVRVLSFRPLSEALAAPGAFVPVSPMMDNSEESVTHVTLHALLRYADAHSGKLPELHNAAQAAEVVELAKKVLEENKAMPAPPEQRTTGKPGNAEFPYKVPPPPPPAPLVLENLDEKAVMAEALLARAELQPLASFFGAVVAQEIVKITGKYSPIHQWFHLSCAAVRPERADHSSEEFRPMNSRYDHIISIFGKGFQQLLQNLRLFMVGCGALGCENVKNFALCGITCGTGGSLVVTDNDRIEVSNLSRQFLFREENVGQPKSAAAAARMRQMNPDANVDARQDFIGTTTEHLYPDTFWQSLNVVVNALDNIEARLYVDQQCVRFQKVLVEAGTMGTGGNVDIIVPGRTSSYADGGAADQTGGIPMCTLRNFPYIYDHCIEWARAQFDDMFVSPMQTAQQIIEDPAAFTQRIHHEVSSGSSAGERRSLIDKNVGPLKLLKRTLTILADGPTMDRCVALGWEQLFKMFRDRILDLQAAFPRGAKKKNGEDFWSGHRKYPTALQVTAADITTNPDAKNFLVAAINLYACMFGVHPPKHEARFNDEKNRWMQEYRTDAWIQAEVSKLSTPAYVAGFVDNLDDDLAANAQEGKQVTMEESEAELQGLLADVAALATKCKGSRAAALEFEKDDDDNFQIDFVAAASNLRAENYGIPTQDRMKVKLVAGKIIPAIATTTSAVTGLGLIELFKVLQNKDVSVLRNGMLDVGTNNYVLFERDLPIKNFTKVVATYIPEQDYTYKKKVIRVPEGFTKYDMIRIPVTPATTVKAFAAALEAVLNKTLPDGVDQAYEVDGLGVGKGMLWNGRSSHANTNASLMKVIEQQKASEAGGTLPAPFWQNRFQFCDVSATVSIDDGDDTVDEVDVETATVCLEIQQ
Briefly: Leishmania donovani Ubiquitin Activating Enzyme (LdE1). The assay is classed as functional. Conditions: 30 µM.

Assay [3] has as its target Sialic acid-binding Ig-like lectin 9 (Homo sapiens) (UniProt Q9Y336). The experiment in a line: Hs-Siglec9 ALPHAscreen SOP 20170721. Conditions: 10 µM. In general terms: Bead proximity is the source of the signal in Alpha formats.
The subject of another assay is Trypanosoma cruzi. The experiment in a line: Trypanosoma cruzi phosphomannomutase and mannose-1-phosphate guanylyltransferase assay. The assay is classed as functional. Particulars: 10 µM.
Assay [4] concerns the target T2, Arginase-2, mitochondrial (Homo sapiens) (UniProt P78540).
T2 sequence (whole entry): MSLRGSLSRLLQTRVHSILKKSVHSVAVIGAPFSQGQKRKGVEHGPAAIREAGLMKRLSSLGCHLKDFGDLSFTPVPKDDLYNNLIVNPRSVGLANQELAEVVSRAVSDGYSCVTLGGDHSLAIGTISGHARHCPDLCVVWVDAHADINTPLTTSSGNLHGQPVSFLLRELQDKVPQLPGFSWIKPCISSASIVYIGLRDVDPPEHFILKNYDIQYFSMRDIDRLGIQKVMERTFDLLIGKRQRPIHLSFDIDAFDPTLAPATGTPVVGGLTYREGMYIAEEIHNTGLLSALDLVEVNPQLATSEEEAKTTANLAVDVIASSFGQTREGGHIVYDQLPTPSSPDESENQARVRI
Briefly: in vitro enzyme assay to detect the production of urea directly proportional to the activity of Arginase II. Also: in the data most compounds retested in dose-response had high values. Conditions: 33.3 µM. The assay is classed as functional.

The target of assay [5] is T3, Proteasome subunit beta (Trypanosoma cruzi) (UniProt O96673).
T3 sequence (whole entry): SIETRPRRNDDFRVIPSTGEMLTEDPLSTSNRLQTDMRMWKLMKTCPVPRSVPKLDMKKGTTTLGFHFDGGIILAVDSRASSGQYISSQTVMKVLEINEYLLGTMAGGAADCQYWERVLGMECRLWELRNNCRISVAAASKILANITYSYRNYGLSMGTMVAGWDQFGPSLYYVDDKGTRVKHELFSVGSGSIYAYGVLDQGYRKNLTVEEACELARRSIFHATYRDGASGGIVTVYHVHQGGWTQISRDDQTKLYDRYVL
The experiment in a line: Trypanosoma cruzi proteasome chymotrypsin-like activity (TcProtChymo) assay. Also: in the data most compounds retested in dose-response had high values. The assay is classed as functional. Particulars: 9.37 µM.

For a further assay, the species on record is Homo sapiens. Briefly: To identify inhibition of the IFN signalling (Jak-Stat) pathway via expression of an eGFP reporter gene under the control of an IFN-stimulated response element (ISRE) containing MxA promoter. The assay is classed as functional. Particulars: 30 µM.
Assay [6] concerns the target T4, Tyrosyl-tRNA synthetase, putative (Trypanosoma cruzi (strain CL Brener)) (UniProt Q4DSP6).
T4 sequence (whole entry): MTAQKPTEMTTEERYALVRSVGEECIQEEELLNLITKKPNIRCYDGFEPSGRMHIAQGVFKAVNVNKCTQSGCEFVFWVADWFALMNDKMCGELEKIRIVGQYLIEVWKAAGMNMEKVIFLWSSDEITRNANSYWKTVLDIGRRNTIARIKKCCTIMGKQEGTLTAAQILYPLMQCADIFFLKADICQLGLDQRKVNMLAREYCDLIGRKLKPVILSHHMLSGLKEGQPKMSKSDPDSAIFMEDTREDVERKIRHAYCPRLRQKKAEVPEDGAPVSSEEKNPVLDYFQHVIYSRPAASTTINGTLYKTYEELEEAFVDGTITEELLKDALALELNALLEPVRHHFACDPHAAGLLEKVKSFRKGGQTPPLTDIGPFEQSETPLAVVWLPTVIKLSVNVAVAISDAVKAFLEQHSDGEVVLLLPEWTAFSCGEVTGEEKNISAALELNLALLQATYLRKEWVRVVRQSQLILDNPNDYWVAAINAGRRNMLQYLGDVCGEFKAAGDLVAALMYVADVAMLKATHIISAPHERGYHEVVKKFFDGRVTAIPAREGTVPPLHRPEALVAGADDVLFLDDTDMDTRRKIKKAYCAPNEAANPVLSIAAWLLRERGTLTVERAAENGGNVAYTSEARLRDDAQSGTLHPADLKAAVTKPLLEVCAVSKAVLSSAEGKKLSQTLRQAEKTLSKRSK
Briefly: Trypanosoma cruzi tyrosyl tRNA synthetase (TcYRS) _High Tyrosine SOP. Also: in the data most compounds retested in dose-response had high values. Particulars: 30 µM. The assay is classed as functional.

For assay [7], the target named is T4, Tyrosyl-tRNA synthetase, putative (Trypanosoma cruzi (strain CL Brener)). The experiment in a line: Trypanosoma cruzi tyrosyl tRNA synthetase (TcYRS) SOP. The assay is classed as functional. Conditions: 30 µM.
Assay [8] deals with Chromo domain-containing protein 1 (Saccharomyces cerevisiae (strain ATCC 204508 / S288c) (Baker's yeast)) (UniProt P32657). Briefly: ScCHD-1 Enzyme Inhibition Assay. Also: in the data most compounds retested in dose-response had high values. The assay is classed as functional. Conditions: 30 µM.
Chain of Chromo domain-containing protein 1 (Saccharomyces cerevisiae (strain ATCC 204508 / S288c) (Baker's yeast)) (P32657 whole entry, the tested form may be a part): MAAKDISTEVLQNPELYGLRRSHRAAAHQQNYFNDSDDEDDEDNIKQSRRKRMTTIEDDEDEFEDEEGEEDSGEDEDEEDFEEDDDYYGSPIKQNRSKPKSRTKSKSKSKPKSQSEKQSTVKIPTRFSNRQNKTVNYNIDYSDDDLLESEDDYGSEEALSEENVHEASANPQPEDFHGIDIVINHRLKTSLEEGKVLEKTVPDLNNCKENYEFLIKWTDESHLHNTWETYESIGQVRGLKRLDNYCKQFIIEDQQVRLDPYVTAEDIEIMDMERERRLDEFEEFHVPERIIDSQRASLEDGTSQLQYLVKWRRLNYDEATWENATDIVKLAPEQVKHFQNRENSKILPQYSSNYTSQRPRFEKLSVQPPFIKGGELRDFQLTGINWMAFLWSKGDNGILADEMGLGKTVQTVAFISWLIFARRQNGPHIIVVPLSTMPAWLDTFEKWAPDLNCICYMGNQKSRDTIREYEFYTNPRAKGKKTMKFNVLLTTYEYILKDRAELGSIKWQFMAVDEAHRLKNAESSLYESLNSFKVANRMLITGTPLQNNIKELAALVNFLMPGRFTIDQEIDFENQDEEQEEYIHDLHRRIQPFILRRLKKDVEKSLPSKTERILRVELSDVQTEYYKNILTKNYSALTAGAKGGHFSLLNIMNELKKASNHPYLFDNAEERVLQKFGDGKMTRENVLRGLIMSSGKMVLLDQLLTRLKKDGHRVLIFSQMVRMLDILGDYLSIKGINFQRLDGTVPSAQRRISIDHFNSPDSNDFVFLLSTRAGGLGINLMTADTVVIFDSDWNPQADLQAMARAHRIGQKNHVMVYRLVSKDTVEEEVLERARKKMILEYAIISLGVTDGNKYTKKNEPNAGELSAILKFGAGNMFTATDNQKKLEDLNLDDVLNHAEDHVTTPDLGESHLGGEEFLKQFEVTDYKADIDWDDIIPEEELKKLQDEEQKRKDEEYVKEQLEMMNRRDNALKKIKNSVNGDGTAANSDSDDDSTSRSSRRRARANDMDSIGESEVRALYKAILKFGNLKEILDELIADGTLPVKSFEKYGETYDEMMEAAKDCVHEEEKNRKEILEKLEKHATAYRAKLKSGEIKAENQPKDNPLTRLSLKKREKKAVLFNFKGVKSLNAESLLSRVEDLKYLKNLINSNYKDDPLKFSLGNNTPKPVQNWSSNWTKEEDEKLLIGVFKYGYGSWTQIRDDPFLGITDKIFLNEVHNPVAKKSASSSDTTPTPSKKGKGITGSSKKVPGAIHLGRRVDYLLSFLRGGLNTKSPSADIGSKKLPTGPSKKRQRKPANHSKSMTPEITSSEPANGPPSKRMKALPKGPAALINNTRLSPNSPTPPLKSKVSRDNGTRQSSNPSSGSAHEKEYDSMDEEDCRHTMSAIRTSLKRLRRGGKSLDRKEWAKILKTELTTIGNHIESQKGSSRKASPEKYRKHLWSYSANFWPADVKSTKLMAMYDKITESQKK

Chain of Sialic acid-binding Ig-like lectin 9 (Homo sapiens) (Q9Y336 whole entry): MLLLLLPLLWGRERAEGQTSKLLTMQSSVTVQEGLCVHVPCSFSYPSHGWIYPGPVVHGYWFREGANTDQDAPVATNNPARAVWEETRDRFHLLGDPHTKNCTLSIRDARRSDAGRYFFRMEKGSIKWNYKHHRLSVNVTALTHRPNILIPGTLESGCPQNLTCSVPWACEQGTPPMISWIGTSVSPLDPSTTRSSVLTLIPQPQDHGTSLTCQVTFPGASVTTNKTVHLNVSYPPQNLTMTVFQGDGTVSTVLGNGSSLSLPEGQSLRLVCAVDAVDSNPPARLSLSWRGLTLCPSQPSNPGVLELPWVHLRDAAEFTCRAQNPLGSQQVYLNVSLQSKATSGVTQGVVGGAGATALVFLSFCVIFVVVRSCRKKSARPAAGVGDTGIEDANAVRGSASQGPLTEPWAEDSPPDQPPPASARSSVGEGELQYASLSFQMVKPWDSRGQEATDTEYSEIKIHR
Chain of Protein translocase subunit SecA (Escherichia coli (strain K12)) (P10408 whole entry): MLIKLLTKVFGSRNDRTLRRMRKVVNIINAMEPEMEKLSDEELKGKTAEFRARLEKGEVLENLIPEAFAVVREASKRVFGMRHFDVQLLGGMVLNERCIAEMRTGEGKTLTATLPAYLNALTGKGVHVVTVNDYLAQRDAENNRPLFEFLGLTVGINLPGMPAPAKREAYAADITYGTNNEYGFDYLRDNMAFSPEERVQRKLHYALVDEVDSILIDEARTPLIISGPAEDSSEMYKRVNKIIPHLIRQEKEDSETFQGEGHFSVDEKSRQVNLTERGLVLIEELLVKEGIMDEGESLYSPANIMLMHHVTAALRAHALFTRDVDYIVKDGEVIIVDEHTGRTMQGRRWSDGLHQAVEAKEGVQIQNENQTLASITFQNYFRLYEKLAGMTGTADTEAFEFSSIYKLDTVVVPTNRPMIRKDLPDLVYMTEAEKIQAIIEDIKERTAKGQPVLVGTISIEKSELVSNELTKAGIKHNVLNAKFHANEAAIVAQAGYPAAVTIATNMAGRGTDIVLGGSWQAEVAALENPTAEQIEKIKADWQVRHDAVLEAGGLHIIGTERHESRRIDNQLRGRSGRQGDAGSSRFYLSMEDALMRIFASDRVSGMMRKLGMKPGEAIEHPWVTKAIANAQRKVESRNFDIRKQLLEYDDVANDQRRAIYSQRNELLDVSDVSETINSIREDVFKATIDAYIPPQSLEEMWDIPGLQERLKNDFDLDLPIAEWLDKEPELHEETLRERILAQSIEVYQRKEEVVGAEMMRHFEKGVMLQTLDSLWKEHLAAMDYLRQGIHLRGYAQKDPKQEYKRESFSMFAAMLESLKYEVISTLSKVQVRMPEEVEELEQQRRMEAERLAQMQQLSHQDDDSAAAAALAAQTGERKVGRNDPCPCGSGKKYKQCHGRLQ

Take `COc1cccc(OC)c1CN1CCC2(CC(Nc3ccncn3)C2)C1` (stereo not given): the Percent Effect is -0.631% in [1]; 1.33% in assay [2]; 2.05% in [3]; -4.93% in the assay with Trypanosoma cruzi; 1.77% in assay [4]; 3.61% in assay [5]. For the same compound, the Percent Effect in the assay filed under Homo sapiens is 11.6%; in [6], 5.29%; in assay [7], 5%; in assay [8] it was -14%.

Take `COc1ccc(C2CC(=O)Nc3c2cnn3C)cc1` (stereo not given): the Percent Effect in assay [1] was -6.08%; in [2], 2.7%; in assay [3] it was -3.92%; in the assay with Trypanosoma cruzi, -9.99%; in [4], -5.94%; in [5] it was 8.39%. Moreover, the Percent Effect was 39.8% in the assay filed under Homo sapiens, -0.532% in assay [6], 4.88% in assay [7] and -3.56% in assay [8].

For the compound `O=C(CCC1CCN(Cc2ncc[nH]2)CC1)Nc1ccccc1Cl`, the Percent Effect is -2.38% in assay [1]; -5.41% in assay [2]; -2.45% in assay [3]; -0.291% with Trypanosoma cruzi; -2.45% in [4]; 8.56% in assay [5]. Besides, the Percent Effect in the assay filed under Homo sapiens is 0.831%; in assay [6], -0.532%; in [7], 0%; in [8] it was 4.74%.

On to `Cc1ccc(C(=O)N2CCN(CCc3cccs3)CC2)c(=O)[nH]1`, for which the Percent Effect in assay [1] was -2.8%; in [2], 2.56%; in assay [3], -0.768%; in the assay on Trypanosoma cruzi, -1.6%; in [4], 8.61%; in [5] it was -2.65%. Besides, the Percent Effect was 24.3% in the assay listed under Homo sapiens, 3.35% in assay [6], 10.8% in assay [7] and -2.19% in [8].

As for `CCN(CC1CCOC1)C(=O)Nc1ccc(N2CCCC2)nc1` (stereo not given), the Percent Effect was -6.5% in assay [1]; 12.8% in assay [2]; -1.33% in assay [3]; 5.35% in the assay on Trypanosoma cruzi; 2.87% in assay [4]; 14.2% in assay [5]. For the same compound, the Percent Effect in the assay listed under Homo sapiens was 10.2%; in assay [6], 7.18%; in assay [7], 18.1%; in [8], -10.3%.

Turning to `O=C1CCC2(CCCN(CCc3ccccc3)C2)N1Cc1cccnc1` (stereo not given), the Percent Effect was -0.897% in assay [1]; 22.1% in assay [2]; -2.1% in assay [3]; -2.44% in the assay on Trypanosoma cruzi; 2.28% in assay [4]; 18.8% in [5]. Besides, the Percent Effect was 4.75% in the assay listed under Homo sapiens, 12.6% in [6], 10% in [7] and -8.73% in assay [8].

As for `Cc1nc([C@@H]2C[C@@H]3CCN(C(=O)Cc4ccsc4)C[C@H]3O2)no1`, the Percent Effect is -3.1% in assay [1]; -1.3% in [2]; -5.06% in [3]; -3.21% in the assay with Trypanosoma cruzi; -1.62% in [4]; 10.5% in assay [5]. Further, the Percent Effect in the assay listed under Homo sapiens was -23.3%; in [6], -1.58%; in assay [7], 0%; in assay [8], -2.29%.

Turning to `CCCc1cc(C(=O)N2CCOC(c3nc(-c4cccs4)no3)C2)no1` (stereo not given), the Percent Effect in assay [1] was -3.79%; in assay [2], 9.33%; in [3] it was 6.29%; in the assay on Trypanosoma cruzi, 3.55%; in [4] it was 2.21%; in assay [5] it was 7.55%. The Percent Effect is 17% in the assay filed under Homo sapiens, -12.7% in assay [6], 2.5% in assay [7] and -19.9% in assay [8].

`O=C1CC(c2ccsc2)c2sc(C(=O)O)c(-c3ccccc3)c2N1` (stereo not given): the Percent Effect is -4.21% in [1]; 8.11% in assay [2]; 8.19% in assay [3]; 5.92% in the assay on Trypanosoma cruzi; 21.3% in assay [4]; 21.9% in [5]. Besides, the Percent Effect in the assay filed under Homo sapiens was 11.7%; in [6] it was 4.79%; in assay [7], 12.2%; in assay [8], 33.2%.

As for `c1ccc(OCc2ccncc2)c(CNC2CCc3ncnn3C2)c1` (stereo not given), the Percent Effect is 1.01% in assay [1]; 17.9% in assay [2]; -16.6% in assay [3]; -0.845% with Trypanosoma cruzi; 10.7% in assay [4]; 11.5% in assay [5]. The Percent Effect in the assay listed under Homo sapiens is 20%; in [6] it was 7.18%; in assay [7] it was 18.1%; in assay [8] it was -0.669%.

`CS(=O)(=O)N1CCC2(CC1)CC(CC(=O)NC1CC1)c1ccccc12` (stereo not given): the Percent Effect in assay [1] was -4.87%; in assay [2], 9.09%; in assay [3], 1.58%; in the assay on Trypanosoma cruzi it was 2.04%; in [4], -3.24%; in assay [5], 15.4%. In addition, the Percent Effect is -6.07% in the assay filed under Homo sapiens, 4.74% in [6], 10.3% in assay [7] and 0.815% in [8].

Turning to `Cc1cccc(C(=O)N2CCCCC2c2ccc(CN(C)C)cc2)n1` (stereo not given), the Percent Effect was -1.58% in assay [1]; 18.9% in [2]; 3.59% in assay [3]; 5.92% with Trypanosoma cruzi; 27.6% in assay [4]; 21.2% in assay [5]. The Percent Effect in the assay listed under Homo sapiens is 5.13%; in [6], 9.04%; in assay [7], 14.6%; in assay [8], -6.07%.
